# From PubChem BioAssay
# Pf growth 48h: P. falciparum growth inhibition at 48 hours (one generation) | P. falciparum luciferase growth in erythrocytes, 48 h | Potency, µM (series often up to 28.7 µM), hits mostly inhibitors | actives 5.9% (n = 310,000)
#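 Here the parasites carry a stable luciferase gene and grow inside erythrocytes in Albumax-based RPMI medium with compound for one erythrocytic cycle. Activity is scored as loss of luminescent signal.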
# SARS PLpro yeast: blocks SARS-CoV papain-like protease in a yeast assay; S. cerevisiae expressing SARS-CoV PLpro, growth rescue; Potency, µM (top dose mostly 32.9 µM), actives largely listed as activators; actives 0.19% (n = 330,000); AID 485353; calls by dose curve; further: nearly all actives have a fitted effect of over 55% in size
# AMA1-RON2 inh: disrupts binding of P. falciparum AMA1 to RON2. AID 720542. Potency, µM (highest dose often 58.2 µM), usual class: inhibitors. AlphaScreen AMA1-biotinylated RON2 peptide binding. actives 0.2% (n = 360,000); further: nearly all actives have a fitted effect of over 45% in size
#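 AMA1 (3D7) with his tag at 25 nM final met compounds first, then biotinylated RON2 peptide at 25 nM; detection used donor plus acceptor beads, 10 µg/mL apiece, read by AlphaScreen after 30 min at room temperature.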
# HCV inhibitor: blocks hepatitis C virus; Huh7.5.1 HCVcc-Cre infection, luciferase reporter, 44 h; Potency, µM (doses to about 41.8 µM), actives largely listed as inhibitors; actives 3.4% (n = 340,000)
#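 Luciferase read-out (15 sec integration) after a 15 min room-temperature substrate step quantifies HCVcc-Cre infection. Cells, 1,000 per well, had compound added 4 h post-plating, then virus at ~0.5 moi, and were cultured 44 h.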
# Pf growth 96h: P. falciparum growth inhibition at 96 hours. P. falciparum luciferase reporter growth, 96 h. Potency, µM (top dose mostly 28.7 µM), usual class: inhibitors. actives 6.9% (n = 320,000)
#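 Compounds incubated with erythrocytes infected by luciferase-expressing P. falciparum (2% hematocrit, 0.05% parasitemia final) for 96 hours, 37 C in 5% CO2. Growth inhibition scored as decreased luciferase luminescence.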
# NS1 inh: inhibitors of influenza NS1 protein function. Potency, µM (top dose mostly 46.1 µM). actives 0.4% (n = 270,000); calls by dose curve; further: actives are rising curves; nearly all actives have a fitted effect of over 50% in size
#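 Recovery from NS1-induced slow growth read by OD600 in budding yeast switched to galactose assay medium (pH 6.0, -URA) at 1:100 dilution. Compound 23 nl per well; the matching strain lacking NS1 serves as control.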
# Hits are given with their value; – = inactive; ? = inconclusive; · = no result given; [ ] = remark or other dose. Most compounds without a hit are left out; they make up all but 12% or so of the library. Unless noted, the call rests on the fitted dose curve; in most records, active means well fitted curve in the direction sought with a large enough effect; inconclusive means small, poorly fitted or top-dose-only effect, or another doubt; inactive means no such curve, though single readings can be large; an effect the other way counts as inactive or inconclusive.
SMILES,Pf growth 48h,SARS PLpro yeast,AMA1-RON2 inh,HCV inhibitor,Pf growth 96h,NS1 inh
CSc1nc(C(=O)N2CCc3c([nH]c4ccccc34)C2c2ccccn2)cs1 (stereo unspecified),–,–,–,–,–,–
Cc1cnc(C(=O)Nc2nnc(SCc3c(Cl)cccc3Cl)s2)cn1,2.6µM,–,–,?,2.9µM,–
CC(C)N1CCN(Cc2c[nH]c3ccccc23)CC1CCO (stereo unspecified),–,·,–,–,–,?
COc1ccccc1-c1noc(CCC(=O)NC2CCCC2)n1,–,–,–,–,2.62µM,–
O=C(N/N=C/c1cccc(OC(=O)c2cccc(Br)c2)c1)c1ccncc1,–,–,–,–,–,–
COC(=O)c1cc(C)ccc1/C=C1/Cc2c(C)cc(C)cc2C1=O,·,·,–,?,·,·
O=C1CCC([N+](=O)[O-])C(c2ccc(-c3ccccc3)cc2)N1 (stereo unspecified),·,·,–,–,·,·
COc1ccc(C2CC(=O)Oc3cc(C)cc(C)c32)cc1 (stereo unspecified),·,–,–,–,·,·
CC12C(=O)N(c3cccc4cccnc34)C(=O)C1C1C=CC2C1 (stereo unspecified),·,–,–,–,6.6µM,–
O=C(N/C(=C\c1ccco1)C(=O)N1CCOCC1)c1ccc([N+](=O)[O-])cc1,–,–,–,–,4.7µM,–
COC(=O)c1sc2nc(SCc3ccccc3C)n(N)c(=O)c2c1C,–,–,–,?,?,–
Fc1ccc(/C=N/Nc2ncnc3nc[nH]c23)cc1F,?,–,–,–[8.37 µM],9.28µM,–
OCCN1CCN(CCCN2c3ccccc3Sc3ccc(Cl)cc32)CC1,12µM,–,?,?,6.6µM,–
CCCCCCSc1ccc(-c2nc3ccc(C)cn3c2NCc2ccccc2)cc1OC,5.22µM,–,–,–,4.65µM,·
CCSc1nnc(NC(=O)c2ccccn2)s1,2.9µM,–,–,?,–,–
COc1ccc(NC(=S)Nc2nc(CC(=O)Nc3ccccc3OC)cs2)cc1,–,–,–,31.6µM,–,–
CN(C(=O)c1cccc(NC(=O)Cc2ccc(NC(=O)C3CCCN(S(=O)(=O)c4cccc([N+](=O)[O-])c4)C3)cc2)c1)C1CCCCC1 (stereo unspecified),·,·,–,?,·,·
CS(=O)(=O)c1nc(S(=O)(=O)c2ccc(Cl)cc2)c(NCCCN2CCCC2=O)s1,–,–,–,–,–,–
COC(=O)c1cn(C(=O)c2ccccc2)c2ccccc12,–,–,–,–,–,–
COc1ccc(C(=O)NCCCn2nc(C)cc2C)cc1S(=O)(=O)N1CCOCC1,–,–,–,–,–,·
COc1ccc(S(=O)(=O)N2c3ccccc3OCC2c2ccccc2)cc1 (stereo unspecified),13µM,–,–,?,?,–
Cc1cc(NC(=O)COc2cccc([N+](=O)[O-])c2)no1,1.7µM,–,–,–,–,–
CCC(=O)Nc1ccc(NC(=O)c2cc3ccccc3o2)c(OC)c1,–,–,–,?,–,–
Oc1ccc(Nc2nc(-c3ccc4ccccc4c3)cs2)cc1,·,–,·,·,?,–
O=C(NC(NC(=S)N1CCOCC1)C(Cl)(Cl)Cl)c1cccc2ccccc12 (stereo unspecified),2.94µM,–,–,?,–,–
SMILES,Pf growth 48h,SARS PLpro yeast,AMA1-RON2 inh,HCV inhibitor,Pf growth 96h,NS1 inh
COc1cccc(/C=N/NC(=O)Cn2cnc3c2c(=O)n(C)c(=O)n3C)c1,–,–,–,–,–,–
CC(=O)c1ccc(OCC(=O)Nc2nnc(C3CC3)s2)cc1,·,·,–,·,·,·
O=C(Cc1ccc(F)cc1)NCCS(=O)(=O)N1CCN(c2cccc(Cl)c2)CC1,–,–,–,–,–,·
CCCn1c(CN2CCCCC2C)nc2c1c(=O)n(C)c(=O)n2C (stereo unspecified),–,–,–,–,–,–
CCCc1cc(=O)[nH]c(SCC(=O)N2CCCCCC2)n1,·,–,–,–,·,·
Clc1cncc(Cl)c1NNc1c2ccccc2nc2ccccc12,2.9µM,–,–,?,–,–
CCN1CCCC1CNC(=O)c1ccc2c(c1)N(Cc1cccc(Cl)c1)C(=O)c1ccccc1S2(=O)=O (stereo unspecified),?,–,–,–,?,–
Cc1cccc(NC2=NCC(=O)N2Cc2cccs2)c1,–,–,?,–,–,–
O=c1ccn([C@@H]2O[C@H](CNCc3ccccc3OCc3ccc(Cl)cc3Cl)[C@@H](O)[C@H]2O)c(=O)[nH]1,·,·,–,·,·,·
CS(=O)(=O)N1CCC(C(=O)Nc2ccc(Cl)cc2Cl)CC1,·,·,–,·,·,·
COc1ccc(NC(=O)CCNS(=O)(=O)c2ccccc2F)cc1S(N)(=O)=O,–,–,–,–,–,–
O=C(Nc1cccnc1)c1cc(-c2cc(Cl)ccc2O)n[nH]1,?,–,–,–,0.738µM,–
CCOC(=O)COn1c(-n2nc(C)cc2C)nc2ccccc2c1=O,3.7µM,–,–,–,1.47µM,–
Cc1cc(C)c(S(=O)(=O)N2CCN(S(=O)(=O)N3CCOCC3)CC2)c(C)c1,–,–,–,?,2.33µM,–
CN(C)c1ccc(C(=O)N2CCN(C(=O)C3CCCO3)CC2)cc1 (stereo unspecified),·,–,–,–,·,·
c1cn2c(NC3CCCCC3)c(-c3ccc(SC4CCCCC4)cc3)nc2cn1,3.7µM,–,–,–,?,·
O=C(Nc1ccc(OCc2ccccc2)cc1)Nc1nnc([C@@H]2C[C@H](O)[C@@H](CO)O2)s1,·,·,–,·,·,·
CCC1(c2ccc(F)cc2)NC(=O)N(CC(=O)c2cc(C)n(C3CC3)c2C)C1=O (stereo unspecified),15µM,–,–,–,?,·
CN(C)c1ccc(N=Nc2ccccc2C(=O)OCC(=O)N(C)C2CCCCC2)cc1,–,–,–,–,?,–
COc1cc(/C=N\NC(=O)c2ccc(-c3ccccc3)cc2)cc(OC)c1OC(C)=O,?,–,–,?,?,–
Cc1cccc(OCC(=O)Nc2nnc(S(=O)(=O)N3CCCCCC3)s2)c1,–,–,–,–,12µM,–
CCOC(=O)c1ccc(N2C(=O)C3CCCN3C2=S)cc1 (stereo unspecified),?,–,35µM,–,?,·
Cc1c(C(=O)Nc2ccncc2)sc2nc(-c3ccc(F)cc3)cn12,2.33µM,–,–,10µM,2.33µM,–
O=C(NC(Nc1nc2ccc([N+](=O)[O-])cc2s1)(C(F)(F)F)C(F)(F)F)c1ccccc1Cl,1.47µM,–,–,0.562µM,0.928µM,–
O=C1NCC(COCc2ccccc2)O1 (stereo unspecified),–,–,–,–,5.2µM,–
O=C(CCc1nnc(COc2ccccc2)o1)NCCc1cccs1,–,–,–,–,10µM,–
COc1ccc(CN2CCNC(=O)C2CC(=O)N(C)Cc2nonc2C)c(F)c1 (stereo unspecified),–,–,–,–,?,–
O=C(CCC(=O)N1CCOc2ccccc21)NCc1cccnc1,–,–,–,–,–,–
COc1ccc(-c2cc(C)no2)cc1S(=O)(=O)N1CCOc2ccccc21,?,–,–,–,–,–
S=C(Nc1cccc(Cl)c1)Nc1ccccc1Oc1ccccc1,–,–,–,?,12µM,–
